Viability data for 98 molecules are collected here from PubChem BioAssay AID598 (SRMLSC, 2007).

Among all 85,000 compounds or so, about 5,100 (6%) were called active.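 How the source made its calls: active means viability at or below 40%; inactive means viability above 40%.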 The full list was thinned out, with actives kept by preference.

Broadly, the viability is a read-out of living cells in per cent, often relative to untreated cells.

This test is described as follows: proliferation blockers of H69AR lung cancer cells, primary screen, cell-based, human, 86K library (AID 598).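 Further: multidrug resistant small cell line overexpressing MRP-1 efflux transporter; 100% = mean luminescence of untreated control wells.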 The note with it: H69AR lung tumor viability, ATP luminescence, 72 h; at 10 µM; active compounds read low.
As to `COc1c(C)cccc1C(=O)Nc1cc(Cl)ccc1N1CCOCC1`, the viability is 82.7% (inactive). As for `O=C(Nc1ccccc1N1CCN(C(=O)c2ccccc2)CC1)c1ccc2c(c1)OCO2`, the viability was 81.8% (inactive). As for `CCOC(=O)C(C)Sc1nc2ccccc2c(=O)n1CC1CCCCC1` (stereo not drawn), the viability was 82.4% (inactive). As for `O=C(Nc1ccc(F)c(Cl)c1)C1CCN(S(=O)(=O)c2cccnc2)CC1`, the viability was 71.8% (inactive). To `Cc1cc(NC(=O)CSc2nc(C(C)C)nc3sc4c(c23)CCC(C)C4)no1` (stereo not drawn) belongs 6.01% (active); to `O=C(Nc1ncc2c(n1)CC(c1ccco1)CC2=O)c1ccc(Cl)cc1` (stereo not drawn), 80.7% (inactive). As for `Cc1cccc(N2CCN(C(c3ccc(N(C)C)cc3)c3nnnn3C(C)(C)C)CC2)c1C` (stereo not drawn), the viability is 83.3% (inactive). The result for `CCOc1ccc2[nH]c(=O)c(CN(Cc3nnnn3Cc3ccccc3)CC3CCCO3)cc2c1` (stereo not drawn) reads 34.3% (active); that for `CCN1CCN(c2ncnc3c2oc2nc(C)c4c(c23)CC(C)(C)OC4)CC1`, 81.8% (inactive). With `Nc1c(C(=O)NCc2ccccc2)nnn1Cc1cccc(Cl)c1`, the viability was 26.7% (active). `O=C(c1cc2c(s1)CCC2)N1CCN(c2ccccc2)CC1`: the viability is 39.4% (active). For `CC(C)CCNC(=O)Cn1c(=O)oc2cc(S(=O)(=O)N3CC(C)CC(C)C3)ccc21` (stereo not drawn), the viability was 40.8% (inactive). The result for `COc1ccc2nc(SCC(=O)Nc3c(C)cc(C)cc3C)[nH]c2c1` reads 71.7% (inactive); that for `CC(C)CC(=O)Nc1cc(C(F)(F)F)ccc1N1CCOCC1`, 80.6% (inactive); that for `O=C(Nc1ccc(Sc2ccc(Br)cc2)cc1)c1ccco1`, 54.3% (inactive).

Consider `O=C(Cc1cccc2ccccc12)Nc1ccc2oc(-c3ccccc3)nc2c1`, for which the viability was 59.7% (inactive). With `COC(=O)c1cc(NC(=O)CC2C(=O)NCCN2C(=O)c2ccc(F)cc2)cc(C(=O)OC)c1` (stereo not drawn), the viability was 80% (inactive). `CCOC(=O)N1CCN(C(=O)c2ccc3c(c2)N(Cc2ccc(C)cc2)CCS3)CC1`: the viability was 30.8% (active).

As for `CCCN1CC=C2C(C#N)=C(N)C(C#N)(C#N)C(c3cc(OC)ccc3OC)C2C1` (stereo not drawn), the viability was 31.8% (active).

For the molecule `CCCOc1ccccc1C1CC(=O)Nc2cc3c(cc21)OCO3` (stereo not drawn), the viability was 25.9% (active). Consider `CCc1ccc(NC(=O)CN2C(=O)CSC2=O)cc1`, for which the viability was 93% (inactive). On to `CCCOC(=O)c1[nH]c2c(c1C)C(=O)CC(c1cc(OC)c(OC)c(OC)c1)C2` (stereo not drawn), for which the viability is 80.3% (inactive). For the molecule `N#C/C(=C(\O)CCl)c1nnc2n1CCCCC2`, the viability is 26.2% (active).

On to `CC1=NN(c2cccc(Cl)c2)C(=O)C12CC(C)=C(C)CS2` (stereo not drawn), for which the viability was 26.9% (active). For the molecule `O=C(COC(=O)c1ccc2c(c1)OCCO2)NCc1ccccc1`, the viability is 92.1% (inactive).

Take `CCCc1noc2c1/C(=N\O)CCC2`: the viability is 111% (inactive). Consider `CCOC(=O)/C(C#N)=C\c1c(C)cc(C)c(COC(C)=O)c1C`, for which the viability was 95.1% (inactive). Regarding `CCN(CC(=O)NCc1cccs1)c1nnnn1-c1ccccc1`, the viability was 14% (active). As to `CCOC(=O)N1CCC(N(CCOC)C(=O)Nc2ccc(C)c(C)c2)CC1`, the viability is 44.7% (inactive).

Take `CCOc1cccc(NC(=O)Cn2nc(-c3ccc4c(c3)OCCO4)ccc2=O)c1`: the viability is 69.3% (inactive). With `CCOC(=O)c1cc2c(ccn2C)n1CC(=O)N1CCC(C)CC1`, the viability was 88.5% (inactive). With `Cc1cccc(Nc2ccccc2C(=O)NCc2ccco2)c1C`, the viability is 15.7% (active).

Take `COc1ccccc1-c1nc(C#N)c(N2CCC(C(N)=O)CC2)o1`: the viability was 95.8% (inactive). To `COc1ccc(C2=NO[C@@H]3C(=O)N(Cc4ccccc4)C(=O)[C@H]23)cc1OC` belongs 95.8% (inactive). With `COc1ccc(-c2oc(/N=C/N3CCCC3)c(C#N)c2-c2ccc(OC)cc2)cc1`, the viability was 99.1% (inactive). For the molecule `CCC(=O)Nc1nc2ccccc2n1Cc1ccccc1C`, the viability was 65.7% (inactive). Turning to `Cn1c(C(=O)NCCCN2CCN(c3cccc(Cl)c3)CC2)cc2c(=O)n(C)c3ccccc3c21`, the viability was 1.66% (active). In the case of `CCC(C)NC(=O)CSC1=Nc2ccccc2C2=NC(CCC(=O)NCc3ccco3)C(=O)N12` (stereo not drawn), the viability is 90.7% (inactive). For the molecule `CC1(C)Cc2c(sc3nc(SCC(=O)NCc4ccccc4)n(-c4ccccc4)c(=O)c23)CS1`, the viability is 24.1% (active). Turning to `COC(=O)C1=C(Nc2ccc(OC)cc2)C=C(C)C(C(=O)OC)C1c1ccc(C)cc1` (stereo not drawn), the viability was 55.6% (inactive). The result for `COc1ccc(OC)c(-n2nnnc2SCC(=O)Nc2cc(C)ccc2OC)c1` reads 75.6% (inactive); that for `CN(C)C(=O)c1cc(Br)ccc1Cl`, 100% (inactive). `CCn1c(SCC(=O)Nc2cccc(F)c2)nnc1-c1cc2cc(Br)ccc2o1`: the viability is 34.7% (active). `CCOc1ccc(C(=O)NC2CCN(C(=O)Nc3ccccc3OC)CC2)cc1`: the viability was 79% (inactive).

As to `CC(C)c1nc2ccc(C(=O)O)cc2[nH]1`, the viability is 94.4% (inactive). Regarding `COCCCn1c(SCC(=O)Nc2ccccc2)nnc1-c1ccncc1`, the viability was 95.9% (inactive). The result for `Cn1cnc([N+](=O)[O-])c1Nc1ccccc1O` reads 100% (inactive). For `COC(=O)C1=C(Nc2ccc(C)cc2)C=C(C)C(C(=O)OC)C1c1ccc(F)cc1` (stereo not drawn), the viability was 12.1% (active). To `Cc1nc2ccccc2n1C(=O)N1CCOCC1` belongs 82.5% (inactive). For the molecule `CCn1c(CC(=O)Nc2ccc(C)cc2)nnc1SCC(=O)Nc1nc(C)cs1`, the viability was 111% (inactive). Turning to `CC(C)C(=O)Nc1c(C(=O)c2ccc(F)cc2)oc2ccccc12`, the viability was 83.5% (inactive).

Consider `CCOc1ccc(NC(=O)CN2CCN(CC(=O)Nc3ccc(OC)cc3)CC2)cc1`, for which the viability is 56.5% (inactive). For `CC1=C(C(=O)Nc2ccccc2)C(c2ccco2)C(C#N)=C(SCC(N)=O)N1` (stereo not drawn), the viability is 91% (inactive). As to `O=C(NCCc1ccccc1)c1ccc(OCCOc2ccccc2)cc1`, the viability was 87.8% (inactive).

`CCNC(=O)NC(=O)C(C)OC(=O)c1cc(S(=O)(=O)N2CCCCCC2)ccc1OC` (stereo not drawn): the viability was 84.3% (inactive). For `CN(Cc1ccccc1)C(=O)COc1ccccc1`, the viability is 97.9% (inactive). As for `CCOC(=O)c1[nH]c2c(c1C)C(=O)CC(c1ccc(N(C)C)cc1)C2` (stereo not drawn), the viability was 100% (inactive). Consider `Cc1cccc(-n2c(N)c(C(=O)N3CCN(C)CC3)sc2=S)c1`, for which the viability was 94.4% (inactive).

As to `COc1ccc2oc(=O)c(C(=O)N3CCN(c4ccccc4F)CC3)cc2c1`, the viability was 108% (inactive).

In the case of `CC1CCc2c(sc3nc4n(c(=O)c23)CCS4)C1` (stereo not drawn), the viability was 80.8% (inactive). To `CCOc1ccc(Cn2nnc(C(=O)NCc3ccccc3)c2N)cc1` belongs 90.5% (inactive); to `O=C(CN1CCN(C(=O)c2ccco2)CC1)Nc1ccc(Cl)c(C(F)(F)F)c1`, 19.9% (active).

Turning to `COc1c(F)c(F)c(C(=O)O)c(Nc2ccccc2C)c1F`, the viability is 98.5% (inactive). To `Cc1ccc(-c2nc3c(cnn3-c3ccccc3)c(=O)o2)cc1` belongs 79.6% (inactive); to `CCCCCCSc1nsc(N)n1`, 82.7% (inactive); to `COC(=O)c1sc(=S)n(-c2ccc(Cl)cc2)c1C`, 90% (inactive). For the molecule `Cc1ccccc1NC(=O)Cc1nnc(SCC(=O)N2CCN(c3ccccc3)CC2)n1C`, the viability was 94% (inactive). Take `O=C(NCc1ccco1)c1cc(-c2cccnc2)nc2ccc(Cl)cc12`: the viability was 68.3% (inactive).

With `C=C(C)CSc1nc(N)c2c3c(sc2n1)CCC3`, the viability was 92.1% (inactive). In the case of `CCS(=O)(=O)Nc1ccc(C2=NN(S(=O)(=O)c3ccc(F)cc3)C(c3ccco3)C2)cc1` (stereo not drawn), the viability is 81.9% (inactive).

For the molecule `Cc1ccc(S(=O)(=O)C2(S(=O)(=O)c3ccc(C)cc3)CCCC2)cc1`, the viability is 18.3% (active). Consider `CCOc1ccc(Cn2nnc(C(=O)Nc3ccc(OC)cc3OC)c2N)cc1`, for which the viability is 76.9% (inactive). For the molecule `Cc1ccc(/C=N/NC(=O)C2=NNC(c3ccccc3)(c3ccccc3)C2)c(O)c1`, the viability is 40.7% (inactive).

Take `Cc1ccc(NC(=O)N2CCC(c3nc4c(nnn4Cc4c(F)cccc4Cl)c(=O)[nH]3)CC2)cc1`: the viability is 67.6% (inactive).

In the case of `CCN(CC)CC(=O)c1c[nH]c2ccc(OC)cc12`, the viability was 77.2% (inactive). Consider `COc1ccccc1-c1c(C)nn2c(C)c(C(C)=O)cnc12`, for which the viability was 89.8% (inactive). In the case of `COC(=O)CSc1nc2c(c(C3CC=CCC3)c1C#N)CCC2` (stereo not drawn), the viability was 65.3% (inactive). In the case of `O=C(CSc1nnc(-c2cccs2)n1Cc1ccccc1)N1CCc2ccccc2C1`, the viability was 29.9% (active). Regarding `O=C(CSc1nnc(-c2ccco2)n1-c1ccccc1)NCCc1ccccc1`, the viability was 82% (inactive). The result for `C#CCNc1nc(C(C)C)nc2c1nnn2Cc1ccccc1F` reads 104% (inactive); that for `COCCNC(=O)Cn1cc(C(=O)c2cccs2)c2ccccc21`, 88.3% (inactive); that for `Cn1nc(-c2ccccc2)c(CSc2cccc(Cl)c2)c1Cl`, 22% (active). On to `COc1ccccc1N1CCN(C(=O)c2cc3c(-c4ccc(Cl)cc4)nn(C)c3s2)CC1`, for which the viability is 79.4% (inactive). Turning to `Cn1c(=O)c2c(nc(N3CCCCCC3)n2CC(=O)c2ccc(Br)cc2)n(C)c1=O`, the viability was 46.8% (inactive).

As to `COc1ccc(-c2ccc(-c3noc(-c4ccncc4)n3)c(OC)n2)cc1`, the viability is 93.4% (inactive). In the case of `Cc1ccc(-c2noc(CSc3nnnn3-c3ccccc3)n2)cc1`, the viability was 86.2% (inactive). To `O=C(c1cccc2ccccc12)N1CCN(c2ccccc2F)CC1` belongs 56% (inactive); to `CCN(CC)CCNC(=O)CCCCCn1c(=O)[nH]c2cc(C(=O)OC)ccc2c1=O`, 102% (inactive); to `COc1ccc(Nc2ncc(C(=O)N3CCN(c4ccccc4OC)CC3)c3ccccc23)cc1`, 80.8% (inactive). The result for `COc1cc(NS(=O)(=O)c2ccc(NC(C)=O)cc2)cc(OC)c1` reads 90.3% (inactive); that for `COc1ccc([N+](=O)[O-])cc1C1NN=C(c2cccc3ccccc23)S1` (stereo not drawn), 27.1% (active); that for `COc1ccc(C2=CC(c3cccc(OC)c3)n3nnnc3N2)cc1` (stereo not drawn), 11.4% (active).

As to `COc1ccc(OC)c(C(=O)c2ccc(C(=O)O)cc2)c1`, the viability was 99.1% (inactive).

Take `CCOC(=O)C1=C(C)N=c2s/c(=C\C(=O)OC)c(=O)n2C1c1ccc(OC)cc1` (stereo not drawn): the viability was 10.6% (active). On to `O=C(c1ccc(Cl)cc1)c1ccc(OCC(O)CN2CCCCC2)cc1` (stereo not drawn), for which the viability was 64.1% (inactive). To `CC(C)c1nc2oc3c(N4CCN(C)CC4)ncnc3c2c2c1CCC2` belongs 33.7% (active); to `C=CCOC(=O)C1=C(C)NC(SCC(=O)OCC)=C(C#N)C1c1ccc(C)cc1` (stereo not drawn), 61.6% (inactive); to `COc1ccc(C(C)=O)cc1CN1C(=O)NC2(CCCCC2C)C1=O` (stereo not drawn), 93.7% (inactive).
